Reference: PubChem BioAssay AID2576 (National Center for Advancing Translational Sciences (NCATS), 2010)
“And” between values parts separate entries of the source, which are not always exact repeats. Identical values can stand only once. Records with an inconclusive call do not appear. Where a structure was tested more than once in an assay, its records may differ in their call. The source made the active and inactive calls. The call rests on the fitted dose curve; in most records, active means well fitted activation curve with a large enough effect; inconclusive means small, poorly fitted or top-dose-only effect, or effect the other way; inactive means flat fitted curve, though single readings scatter.

target: Pyruvate kinase PKM (Homo sapiens) (UniProt P14618); assay: Secondary LDH Assay for Activators of Human Pyruvate Kinase M2 isoform: for Probe SAR; settings: purified hPK-M2, LDH-coupled NADH fluorescence kinetic; series mostly up to 58.4 µM; activation: at the top concentration
From the text: NIH Chemical Genomics Center [NCGC] Matthew G. Vander Heiden, M.D., Ph.D. [Harvard Medical School, 77 Avenue Louis Pasteur, Boston, MA 02115] NCGC Assay Overview: Human pyruvate kinase muscle 2 (hPK-M2)enzyme was supplied as a highly purified (>95% pure) preparation from Harvard Medical School and a secondary assay was used to evaluate compounds. This assay couples the formation of pyruvate from hPK-M2 using lactate dehydrogenase (LDH) and NADH. The depletion of NADH is followed in a fluorescent-based kinetic assay that follows the formation of pyruvate to lactate, as catalyzed LDH (described by Hannaert et al., 2002)1 Pyruvate kinase substrates, PEP and ADP, were present in the assay at 0.1 mM and 4 mM respectively. In this kinetic assay initial rates were determined by following the fluorescence of NADH depletion.
NCGC Assay Protocol Summary: Three uL of substrate mix (final concentration, 50 mM Tris-Cl pH 8.0, 200 mM KCl, 15 mM MgCl2, 0.1 mM PEP, 4.0 mM ADP, and 0.2 mM NADH) was dispensed into black-solid 1536 well plates. 23 nL of compounds were delivered by a pin tool and 1 uL of enzyme mix (final concentrations, 10 nM hPK-M2 and 1 uM of LDH) was added. Plates were immediately placed in ViewLux (Perkin Elmer) and NADH fluorescence was determined at 30 second exposure intervals for between 3 and 6 minutes. Data were normalized to the uninhibited and EC100 activation using known activators such as fructose-bis-phosphate.

Sequence of Pyruvate kinase PKM (Homo sapiens) (P14618 whole entry, looked up, canonical isoform): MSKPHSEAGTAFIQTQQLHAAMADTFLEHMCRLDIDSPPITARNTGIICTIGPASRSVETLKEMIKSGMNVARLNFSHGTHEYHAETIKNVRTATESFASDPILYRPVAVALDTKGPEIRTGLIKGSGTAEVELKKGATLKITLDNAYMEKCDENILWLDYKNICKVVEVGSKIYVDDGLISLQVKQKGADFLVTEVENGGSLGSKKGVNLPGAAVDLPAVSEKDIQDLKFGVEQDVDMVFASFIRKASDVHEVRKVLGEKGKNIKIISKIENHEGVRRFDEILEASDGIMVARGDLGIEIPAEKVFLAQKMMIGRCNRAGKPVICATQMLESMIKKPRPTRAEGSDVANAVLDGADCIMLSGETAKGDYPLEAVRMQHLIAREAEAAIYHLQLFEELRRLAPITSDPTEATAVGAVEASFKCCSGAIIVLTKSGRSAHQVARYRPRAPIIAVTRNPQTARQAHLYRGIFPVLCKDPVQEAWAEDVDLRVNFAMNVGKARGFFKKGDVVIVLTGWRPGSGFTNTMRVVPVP

| Structure (SMILES) | activation | Potency |
| --- | --- | --- |
| COc1ccc(S(=O)(=O)Nc2ccc(C)c(C)c2)cc1 | 13.8% (inactive) | – |
| Cc1cc(N2C(=O)c3ccccc3C2=O)no1 | -1.03% (inactive) | – |
| COc1cccc(N2C(=O)c3ccccc3C2=O)c1 | 17.9% (inactive) | – |
| COc1cccc(Cn2ncc3c4sc(S(C)=O)cc4n(C)c3c2=O)c1 (stereo not given) | – | 410 nM (active) and 206 nM (active) |
| O=C1CCc2cc(S(=O)(=O)Nc3cccnc3)ccc2N1 | -4.47% (inactive) | – |
| Cc1ccc(NS(=O)(=O)c2ccc3c(c2)N(C)C(=O)CO3)cc1C | – | 1.46 µM (active) |
| Cc1ccc2nc(-c3ccc(C)o3)c(NC3CCCC3)n2c1 | -15.3% (inactive) | – |
| O=C1c2ccccc2C(=O)N1c1cccc2ccncc12 | -6.87% (inactive) | – |
| O=C1c2ccccc2C(=O)N1c1cccc2cnccc12 | -6.12% (inactive) | – |
| Cc1ccc(NS(=O)(=O)c2cc3c(cc2-c2cn[nH]c2)NC(=O)CO3)cc1C | 2.03% (inactive) | – |
| Cc1ccc(NS(=O)(=O)c2cc3c(cc2C)NC(=O)CO3)cc1C | – | 1.03 µM (active) |
| Cc1ccccc1Nc1c(-c2ccc(Cl)s2)nc2ccccn12 | 0.026% (inactive) | – |
| Cc1ccc(N2C(=O)c3ccccc3C2=O)c(C)c1 | 1.44% (inactive) | – |
| COc1cccc(Cn2ncc3c4sc(SC)cc4n(C)c3c2=O)c1 | – | 0.206 µM (active) |
| Cc1cc2c(s1)c1cnn(Cc3cc(F)ccc3F)c(=O)c1n2C | – | 0.447 µM (active) |
| CN(C)c1cccc(S(=O)(=O)N2CCN(S(=O)(=O)c3ccc4c(c3)OCCO4)CC2)c1 | 2.94% (inactive) | – |
| Cc1ccc(NS(=O)(=O)c2ccc3c(c2)CCCC(=O)N3)cc1C | 25.4% (inactive) | – |
| Cc1ccc(NS(=O)(=O)c2ccc3c(c2)CCC(=O)N3)cc1 | – | 5.17 µM (active) |
| Cc1ccc(NS(=O)(=O)c2cccc(C(=O)O)c2)cc1C | 14.2% (inactive) | – |
| O=C1c2ccccc2C(=O)N1c1cccc(=O)[nH]1 | 3.56% (inactive) | – |

| Structure (SMILES) | activation | Potency |
| --- | --- | --- |
| O=C1c2ccccc2C(=O)N1c1ccc2ncccc2c1 | -4.15% (inactive) | – |
| Cn1c2cc(S(C)=O)sc2c2cnn(Cc3cccc(O)c3)c(=O)c21 (stereo not given) | – | 1.03 µM (active) |
| CNc1cccc(S(=O)(=O)N2CCN(S(=O)(=O)c3ccc4c(c3)OCCO4)CC2)c1 | 11% (inactive) | – |
| COc1cc(N2C(=O)c3ccccc3C2=O)c2ncccc2c1 | 4.6% (inactive) | – |
| O=C1c2ccccc2C(=O)N1c1cccc2ncccc12 | 3.02% (inactive) | – |
| Cc1ccc(NS(=O)(=O)c2cccc(Cl)c2)cc1C | 27.6% (inactive) | – |
| COc1ccccc1OC1=NS(=O)(=O)c2ccccc21 | -4.13% (inactive) | – |
| Cc1ccc(NS(=O)(=O)c2cc3c(cc2Cl)NC(=O)CO3)cc1C | – | 0.819 µM (active) |
| Cc1ccc(NS(=O)(=O)c2ccc(F)cc2)cc1C | 14.6% (inactive) | – |
| COc1ccc(N2C(=O)c3ccccc3C2=O)cc1 | 1.75% (inactive) | – |
| Cc1cc2c(s1)c1cnn(Cc3ccccc3F)c(=O)c1n2C | – | inactive and 291 nM (active) |
| Cc1ccc(NS(=O)(=O)c2ccc3c(c2)CCN(C(=O)C(F)(F)F)C3)cc1C | 16.1% (inactive) | – |
| Cc1ccc(OC2=NS(=O)(=O)c3ccccc32)cc1 | -2.38% (inactive) | – |
| Cc1cccc(NS(=O)(=O)c2ccc3c(c2)CCC(=O)N3)c1 | – | 1.83 µM (active) |
| COc1ccc(NS(=O)(=O)c2ccc3c(c2)CCC(=O)N3)cc1 | 24.1% (inactive) | – |
| Cc1ccc2nc(-c3cccs3)c(Nc3ccccc3)n2c1 | -15.2% (inactive) | – |
| O=C1c2ccccc2C(=O)N1c1nccs1 | 9.77% (inactive) | – |
| CCCCN1C(=O)c2ccccc2C1=O | 2.71% (inactive) | – |
| Cc1ccc(NS(=O)(=O)c2cccc(F)c2)cc1C | 18.4% (inactive) | – |
| Cc1ccc(NS(=O)(=O)c2ccc3c(c2)oc(=O)n3C)cc1C | 23.2% (inactive) | – |
